Common to all, as to test: DAPPL (digital affinity profiling via proximity ligation, sequencing); 10 mM Tris-HCl pH 7.5, 50 mM NaCl, 1 mM DTT, 4% glycerol, room temperature, 30 min; GST-TFs on glutathione beads, 16-mer random dsDNA library, 0.1% formaldehyde crosslink after washing; high values mean tight binding
One test has as its target T1, FLI1 (Homo sapiens, UniProt Q01543 1-452).
T1 sequence: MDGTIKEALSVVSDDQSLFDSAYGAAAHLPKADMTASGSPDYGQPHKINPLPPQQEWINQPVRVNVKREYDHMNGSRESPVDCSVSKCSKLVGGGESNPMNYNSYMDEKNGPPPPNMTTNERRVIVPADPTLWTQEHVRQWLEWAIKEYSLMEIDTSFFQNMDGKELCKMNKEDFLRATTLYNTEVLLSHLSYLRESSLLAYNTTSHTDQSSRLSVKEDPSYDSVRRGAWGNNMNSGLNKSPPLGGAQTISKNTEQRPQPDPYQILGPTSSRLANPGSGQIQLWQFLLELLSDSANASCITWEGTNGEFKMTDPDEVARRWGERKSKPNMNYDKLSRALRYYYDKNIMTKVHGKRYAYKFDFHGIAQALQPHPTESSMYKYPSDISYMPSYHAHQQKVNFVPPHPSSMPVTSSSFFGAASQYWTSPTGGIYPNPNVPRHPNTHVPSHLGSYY
The note with it: protein: recombinant; tags: N-terminal GST; dsDNA, one strand shown. Put shortly: (§1)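 Binding signal is given per hexamer as its read frequency for a factor divided by its frequency in the tag-only sample. GST-fused human transcription factors were expressed in yeast, captured on glutathione beads, barcoded with DNA and pooled with that sample, then incubated with 200 nmole of a 16-mer random double-stranded DNA library in Tris/NaCl/DTT/glycerol buffer for 30 min at room temperature. The pools were then washed, crosslinked, proximity-ligated, amplified by PCR and sequenced on an Illumina NextSeq500.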

The target in another test is T2, ELK1 (Homo sapiens, UniProt P19419 1-428).
T2 sequence: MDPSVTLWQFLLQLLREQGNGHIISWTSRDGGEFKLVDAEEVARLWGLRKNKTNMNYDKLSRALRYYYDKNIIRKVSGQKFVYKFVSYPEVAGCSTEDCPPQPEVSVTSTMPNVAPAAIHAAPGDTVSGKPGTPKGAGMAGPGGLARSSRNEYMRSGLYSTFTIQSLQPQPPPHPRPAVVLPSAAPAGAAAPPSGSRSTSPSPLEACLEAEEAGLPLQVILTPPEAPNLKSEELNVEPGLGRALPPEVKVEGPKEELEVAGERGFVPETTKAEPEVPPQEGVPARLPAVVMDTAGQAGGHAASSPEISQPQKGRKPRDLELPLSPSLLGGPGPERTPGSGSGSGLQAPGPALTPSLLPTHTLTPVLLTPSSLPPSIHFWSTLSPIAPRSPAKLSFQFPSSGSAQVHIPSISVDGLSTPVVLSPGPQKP
As to conditions: protein: recombinant; tags: N-terminal GST; dsDNA, one strand shown. Put shortly:
as §1

In another test the target is T3, GABPA (Homo sapiens, UniProt Q06546 1-454).
T3 sequence: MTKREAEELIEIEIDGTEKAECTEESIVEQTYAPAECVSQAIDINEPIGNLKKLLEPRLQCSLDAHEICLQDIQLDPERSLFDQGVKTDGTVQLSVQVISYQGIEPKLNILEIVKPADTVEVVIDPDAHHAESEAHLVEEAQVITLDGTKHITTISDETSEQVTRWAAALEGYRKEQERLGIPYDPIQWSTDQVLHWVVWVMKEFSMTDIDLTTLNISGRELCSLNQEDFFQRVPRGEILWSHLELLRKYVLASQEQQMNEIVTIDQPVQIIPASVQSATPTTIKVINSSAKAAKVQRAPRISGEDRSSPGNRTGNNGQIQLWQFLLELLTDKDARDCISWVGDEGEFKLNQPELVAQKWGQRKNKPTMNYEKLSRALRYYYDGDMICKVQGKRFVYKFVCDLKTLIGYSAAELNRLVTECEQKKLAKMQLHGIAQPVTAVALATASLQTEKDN
The note with it: protein: recombinant; tags: N-terminal GST; dsDNA, one strand shown. Put shortly:
as §1

The next test has as its target T4, ERG (Homo sapiens, UniProt P11308 1-479).
T4 sequence: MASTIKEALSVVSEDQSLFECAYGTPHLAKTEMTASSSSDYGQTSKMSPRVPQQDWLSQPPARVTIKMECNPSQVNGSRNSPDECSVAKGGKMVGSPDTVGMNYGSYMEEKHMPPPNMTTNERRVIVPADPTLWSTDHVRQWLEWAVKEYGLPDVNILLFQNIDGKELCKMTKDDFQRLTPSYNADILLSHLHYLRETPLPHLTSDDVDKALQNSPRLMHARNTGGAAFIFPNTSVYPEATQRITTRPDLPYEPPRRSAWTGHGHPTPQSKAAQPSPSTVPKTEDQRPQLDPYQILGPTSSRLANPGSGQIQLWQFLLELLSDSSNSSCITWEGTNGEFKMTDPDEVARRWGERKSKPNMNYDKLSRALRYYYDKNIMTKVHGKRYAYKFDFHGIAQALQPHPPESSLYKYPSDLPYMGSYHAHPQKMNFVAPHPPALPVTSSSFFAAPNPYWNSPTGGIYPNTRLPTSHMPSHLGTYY
As to conditions: protein: recombinant; tags: N-terminal GST; dsDNA, one strand shown. The procedure, abridged: as §1

The target in a further test is ELF1 (Homo sapiens, UniProt P32519 1-619). The note with it: protein: recombinant; tags: N-terminal GST; dsDNA, one strand shown. Put shortly:
as §1

In another test the target is T5, EHF (Homo sapiens, UniProt Q9NZC4 1-300).
T5 sequence: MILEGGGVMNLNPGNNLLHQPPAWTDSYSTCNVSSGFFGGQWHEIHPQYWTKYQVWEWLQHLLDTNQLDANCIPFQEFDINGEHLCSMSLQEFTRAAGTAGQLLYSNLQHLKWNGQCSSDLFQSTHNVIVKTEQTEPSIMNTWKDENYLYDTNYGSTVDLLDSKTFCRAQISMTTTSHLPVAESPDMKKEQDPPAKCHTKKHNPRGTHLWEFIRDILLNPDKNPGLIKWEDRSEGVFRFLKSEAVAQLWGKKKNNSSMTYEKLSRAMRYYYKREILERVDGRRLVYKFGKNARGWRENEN
As to conditions: protein: recombinant; tags: N-terminal GST; dsDNA, one strand shown. The procedure, abridged: as §1

The target in a further test is SPI1 (Homo sapiens, UniProt P17947 1-270). As to conditions: protein: recombinant; tags: N-terminal GST; dsDNA, one strand shown. The procedure, abridged: as §1
Another test concerns the target SPIB (Homo sapiens, UniProt Q01892 1-262). As to conditions: protein: recombinant; tags: N-terminal GST; dsDNA, one strand shown. Put shortly: as §1
The target in the next test is T6, ELK3 (Homo sapiens, UniProt P41970 1-407).
T6 sequence: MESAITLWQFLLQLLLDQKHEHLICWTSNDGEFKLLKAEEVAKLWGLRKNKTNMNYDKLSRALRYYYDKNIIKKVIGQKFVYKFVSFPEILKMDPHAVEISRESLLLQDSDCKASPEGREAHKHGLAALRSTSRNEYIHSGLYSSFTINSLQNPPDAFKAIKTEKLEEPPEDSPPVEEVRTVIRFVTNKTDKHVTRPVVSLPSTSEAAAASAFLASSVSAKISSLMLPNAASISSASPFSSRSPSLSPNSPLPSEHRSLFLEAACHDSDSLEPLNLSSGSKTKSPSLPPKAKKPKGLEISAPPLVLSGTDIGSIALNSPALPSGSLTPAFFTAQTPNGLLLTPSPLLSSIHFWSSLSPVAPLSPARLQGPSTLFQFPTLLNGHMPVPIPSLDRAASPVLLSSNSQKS
The note with it: protein: recombinant; tags: N-terminal GST; dsDNA, one strand shown. The procedure, abridged: as §1

For the next test, the target named is T7, FEV (Homo sapiens, UniProt Q99581 1-238).
T7 sequence: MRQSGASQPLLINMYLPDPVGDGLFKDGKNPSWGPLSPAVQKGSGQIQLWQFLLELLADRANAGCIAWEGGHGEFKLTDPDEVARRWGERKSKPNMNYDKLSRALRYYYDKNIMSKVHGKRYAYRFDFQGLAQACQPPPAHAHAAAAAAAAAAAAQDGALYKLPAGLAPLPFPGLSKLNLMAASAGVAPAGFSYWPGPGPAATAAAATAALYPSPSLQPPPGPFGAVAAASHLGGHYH
As to conditions: protein: recombinant; tags: N-terminal GST; dsDNA, one strand shown. The procedure, abridged: as §1

The next test deals with ETV5 (Homo sapiens, UniProt P41161 1-510). The note with it: protein: recombinant; tags: N-terminal GST; dsDNA, one strand shown. Put shortly:
as §1

Another test concerns the target HSF1 (Homo sapiens, UniProt Q00613 1-529). The note with it: protein: recombinant; tags: N-terminal GST; chain copies: 3; dsDNA, one strand shown. Put shortly:
as §1

The target in another test is T8, SPIC (Homo sapiens, UniProt Q8N5J4 1-248).
T8 sequence: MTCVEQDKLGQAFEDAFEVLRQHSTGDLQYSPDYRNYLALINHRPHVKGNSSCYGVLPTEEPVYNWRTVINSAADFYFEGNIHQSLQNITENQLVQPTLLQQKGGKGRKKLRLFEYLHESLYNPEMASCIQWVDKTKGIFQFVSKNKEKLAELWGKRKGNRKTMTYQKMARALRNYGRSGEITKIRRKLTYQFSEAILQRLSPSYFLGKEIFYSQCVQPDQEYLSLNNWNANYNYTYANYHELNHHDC
The note with it: protein: recombinant; tags: N-terminal GST; dsDNA, one strand shown. The procedure, abridged:
as §1

The target of a further test is ELF4 (Homo sapiens, UniProt Q99607 1-663). As to conditions: protein: recombinant; tags: N-terminal GST; dsDNA, one strand shown. The procedure, abridged: as §1
Chain of ELF4 (Q99607 whole entry): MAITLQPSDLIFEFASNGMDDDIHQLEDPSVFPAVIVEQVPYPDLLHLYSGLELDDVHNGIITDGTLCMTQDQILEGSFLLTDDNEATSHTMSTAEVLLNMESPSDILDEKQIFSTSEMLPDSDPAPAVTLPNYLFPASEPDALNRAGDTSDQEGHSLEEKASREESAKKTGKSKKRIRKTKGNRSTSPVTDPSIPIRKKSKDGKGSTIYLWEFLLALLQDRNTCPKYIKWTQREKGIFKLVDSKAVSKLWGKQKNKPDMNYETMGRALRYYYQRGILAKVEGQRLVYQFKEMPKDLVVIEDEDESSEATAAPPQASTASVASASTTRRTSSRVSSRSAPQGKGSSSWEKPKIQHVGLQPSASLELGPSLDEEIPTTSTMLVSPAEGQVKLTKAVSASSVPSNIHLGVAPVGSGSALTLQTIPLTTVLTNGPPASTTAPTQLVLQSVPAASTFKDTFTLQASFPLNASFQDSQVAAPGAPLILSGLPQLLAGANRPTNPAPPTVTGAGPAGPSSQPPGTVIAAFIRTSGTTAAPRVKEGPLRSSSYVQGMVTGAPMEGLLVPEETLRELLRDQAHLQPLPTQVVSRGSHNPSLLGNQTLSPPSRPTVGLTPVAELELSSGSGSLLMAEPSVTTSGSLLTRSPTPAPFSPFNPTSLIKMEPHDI
The next test deals with T9, ELK4 (Homo sapiens, UniProt P28324-2 1-405).
T9 sequence: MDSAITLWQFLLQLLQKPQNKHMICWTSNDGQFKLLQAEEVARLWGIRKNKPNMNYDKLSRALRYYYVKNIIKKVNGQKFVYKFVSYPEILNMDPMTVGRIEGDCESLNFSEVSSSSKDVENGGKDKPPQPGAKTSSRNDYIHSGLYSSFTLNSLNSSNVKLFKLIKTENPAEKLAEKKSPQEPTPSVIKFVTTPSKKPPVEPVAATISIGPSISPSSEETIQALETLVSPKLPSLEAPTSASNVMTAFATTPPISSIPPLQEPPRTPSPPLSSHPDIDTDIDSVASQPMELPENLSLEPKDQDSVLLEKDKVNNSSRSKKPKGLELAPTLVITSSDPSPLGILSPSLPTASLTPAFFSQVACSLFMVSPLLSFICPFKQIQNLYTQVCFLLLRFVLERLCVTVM
The note with it: protein: recombinant; tags: N-terminal GST; dsDNA, one strand shown. The procedure, abridged:
as §1

The next test deals with T10, ETV2 (Homo sapiens, UniProt O00321 1-342).
T10 sequence: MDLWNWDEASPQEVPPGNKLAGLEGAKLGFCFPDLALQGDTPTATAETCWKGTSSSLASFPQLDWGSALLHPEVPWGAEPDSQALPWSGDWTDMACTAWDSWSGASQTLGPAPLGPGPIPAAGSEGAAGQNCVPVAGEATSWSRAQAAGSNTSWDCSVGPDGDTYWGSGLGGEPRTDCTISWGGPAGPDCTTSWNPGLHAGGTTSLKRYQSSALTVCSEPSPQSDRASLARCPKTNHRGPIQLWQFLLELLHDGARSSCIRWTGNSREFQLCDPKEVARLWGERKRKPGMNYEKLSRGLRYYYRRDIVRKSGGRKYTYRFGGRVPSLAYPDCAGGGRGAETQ
As to conditions: protein: recombinant; tags: N-terminal GST; dsDNA, one strand shown. Put shortly: as §1

Another test has as its target T11, ELF3 (Homo sapiens, UniProt P78545 1-371).
T11 sequence: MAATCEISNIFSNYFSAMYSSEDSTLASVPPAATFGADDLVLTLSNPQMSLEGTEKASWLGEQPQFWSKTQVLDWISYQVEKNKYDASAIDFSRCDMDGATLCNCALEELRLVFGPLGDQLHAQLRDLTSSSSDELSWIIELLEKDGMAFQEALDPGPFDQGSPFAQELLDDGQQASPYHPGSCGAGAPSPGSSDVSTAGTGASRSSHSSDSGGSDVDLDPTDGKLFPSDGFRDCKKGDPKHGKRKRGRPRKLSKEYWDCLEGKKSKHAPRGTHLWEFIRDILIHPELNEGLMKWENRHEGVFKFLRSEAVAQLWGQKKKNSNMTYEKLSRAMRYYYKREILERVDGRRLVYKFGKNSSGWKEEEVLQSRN
As to conditions: protein: recombinant; tags: N-terminal GST; dsDNA, one strand shown. Put shortly:
as §1

The target of the next test is CRX (Homo sapiens, UniProt O43186 1-299). As to conditions: protein: recombinant; tags: N-terminal GST; dsDNA, one strand shown. The procedure, abridged: as §1
Chain of CRX (O43186 whole entry): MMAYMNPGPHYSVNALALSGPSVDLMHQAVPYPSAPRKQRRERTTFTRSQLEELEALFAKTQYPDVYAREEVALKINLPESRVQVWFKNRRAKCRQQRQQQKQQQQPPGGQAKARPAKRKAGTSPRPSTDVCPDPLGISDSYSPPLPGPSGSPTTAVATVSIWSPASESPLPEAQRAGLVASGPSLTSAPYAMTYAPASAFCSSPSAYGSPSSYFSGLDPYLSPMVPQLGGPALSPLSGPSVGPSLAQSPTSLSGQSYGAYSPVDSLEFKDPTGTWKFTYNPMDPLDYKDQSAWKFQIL
A further test concerns the target ETV1 (Homo sapiens, UniProt P50549 1-477). The note with it: protein: recombinant; tags: N-terminal GST; dsDNA, one strand shown. Put shortly:
as §1

Among the data in article PMC7862700, “An all-to-all approach to the identification of sequence-specific readers for epigenetic DNA modifications on cytosine” are binding signal values, retold here.

Chain of HSF1 (Q00613 whole entry): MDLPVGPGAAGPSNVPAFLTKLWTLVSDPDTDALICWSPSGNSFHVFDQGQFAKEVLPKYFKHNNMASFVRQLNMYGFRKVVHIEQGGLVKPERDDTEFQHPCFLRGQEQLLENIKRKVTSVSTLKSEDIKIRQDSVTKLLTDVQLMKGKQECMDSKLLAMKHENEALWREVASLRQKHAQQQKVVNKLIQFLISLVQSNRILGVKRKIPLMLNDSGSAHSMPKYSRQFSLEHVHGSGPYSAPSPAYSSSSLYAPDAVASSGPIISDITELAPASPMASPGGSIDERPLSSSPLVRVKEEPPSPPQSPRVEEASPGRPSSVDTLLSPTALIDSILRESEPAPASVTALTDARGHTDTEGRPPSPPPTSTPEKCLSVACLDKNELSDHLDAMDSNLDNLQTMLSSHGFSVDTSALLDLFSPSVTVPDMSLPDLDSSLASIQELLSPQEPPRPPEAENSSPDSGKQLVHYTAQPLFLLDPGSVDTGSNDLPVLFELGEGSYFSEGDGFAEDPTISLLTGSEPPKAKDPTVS
Chain of ETV1 (P50549 whole entry): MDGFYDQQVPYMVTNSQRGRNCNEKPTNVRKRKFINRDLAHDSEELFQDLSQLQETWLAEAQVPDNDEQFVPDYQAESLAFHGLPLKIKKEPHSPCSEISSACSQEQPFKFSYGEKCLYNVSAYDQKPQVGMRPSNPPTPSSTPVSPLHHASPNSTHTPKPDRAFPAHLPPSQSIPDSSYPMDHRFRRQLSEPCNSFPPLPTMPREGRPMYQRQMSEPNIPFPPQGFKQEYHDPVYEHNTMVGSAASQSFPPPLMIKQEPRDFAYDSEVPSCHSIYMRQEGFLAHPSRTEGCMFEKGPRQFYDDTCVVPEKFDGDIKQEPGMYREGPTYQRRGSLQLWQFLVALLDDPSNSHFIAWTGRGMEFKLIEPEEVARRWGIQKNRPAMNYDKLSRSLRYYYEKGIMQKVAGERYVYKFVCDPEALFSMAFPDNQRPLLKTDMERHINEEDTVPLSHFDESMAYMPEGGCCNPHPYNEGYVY
Chain of ELF1 (P32519 whole entry): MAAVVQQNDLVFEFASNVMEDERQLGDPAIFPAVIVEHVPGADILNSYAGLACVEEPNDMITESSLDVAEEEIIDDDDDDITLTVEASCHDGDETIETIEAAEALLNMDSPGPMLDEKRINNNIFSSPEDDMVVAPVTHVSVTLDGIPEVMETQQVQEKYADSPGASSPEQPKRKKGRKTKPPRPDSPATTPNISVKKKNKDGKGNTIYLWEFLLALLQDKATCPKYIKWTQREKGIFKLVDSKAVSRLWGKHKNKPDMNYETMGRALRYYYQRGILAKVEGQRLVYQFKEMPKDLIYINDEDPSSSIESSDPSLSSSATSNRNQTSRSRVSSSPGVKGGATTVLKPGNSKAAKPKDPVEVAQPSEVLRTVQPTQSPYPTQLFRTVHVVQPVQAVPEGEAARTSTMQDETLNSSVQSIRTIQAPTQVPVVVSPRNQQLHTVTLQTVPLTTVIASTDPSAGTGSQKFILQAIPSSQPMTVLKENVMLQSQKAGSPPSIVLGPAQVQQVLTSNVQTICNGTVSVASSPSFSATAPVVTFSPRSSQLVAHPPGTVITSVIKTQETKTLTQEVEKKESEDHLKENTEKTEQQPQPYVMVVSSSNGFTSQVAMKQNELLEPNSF
Chain of ETV5 (P41161 whole entry): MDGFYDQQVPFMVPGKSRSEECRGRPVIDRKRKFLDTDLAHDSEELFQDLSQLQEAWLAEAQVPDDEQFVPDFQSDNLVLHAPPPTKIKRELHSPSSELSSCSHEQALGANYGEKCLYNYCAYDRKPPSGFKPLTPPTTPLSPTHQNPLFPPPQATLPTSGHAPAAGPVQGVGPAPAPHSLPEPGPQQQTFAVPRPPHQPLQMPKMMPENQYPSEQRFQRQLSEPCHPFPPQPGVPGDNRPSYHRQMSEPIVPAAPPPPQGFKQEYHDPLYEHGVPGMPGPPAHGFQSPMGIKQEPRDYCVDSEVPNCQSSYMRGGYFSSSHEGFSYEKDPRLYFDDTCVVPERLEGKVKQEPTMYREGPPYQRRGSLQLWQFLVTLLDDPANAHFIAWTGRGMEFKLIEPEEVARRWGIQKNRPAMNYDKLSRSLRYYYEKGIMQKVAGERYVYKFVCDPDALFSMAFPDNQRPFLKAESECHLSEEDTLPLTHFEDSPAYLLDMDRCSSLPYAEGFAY
Chain of SPIB (Q01892 whole entry): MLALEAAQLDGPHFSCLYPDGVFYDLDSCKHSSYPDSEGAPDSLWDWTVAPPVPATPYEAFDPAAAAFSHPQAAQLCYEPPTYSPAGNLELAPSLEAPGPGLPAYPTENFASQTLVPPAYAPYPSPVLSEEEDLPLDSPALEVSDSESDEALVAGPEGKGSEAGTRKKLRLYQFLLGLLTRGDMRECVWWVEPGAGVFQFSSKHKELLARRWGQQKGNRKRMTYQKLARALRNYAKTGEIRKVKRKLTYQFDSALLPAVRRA

ACTTGG: the binding signal with FLI1 is 1.34 fold enrichment (6-mer frequency, TF over GST control); with ELK1, 1.19 fold enrichment (6-mer frequency, TF over GST control); in the test with GABPA, 1.15 fold enrichment (6-mer frequency, TF over GST control); with ERG, 1.16 fold enrichment (6-mer frequency, TF over GST control); with ELF1, 1.34 fold enrichment (6-mer frequency, TF over GST control); in the test with EHF, 1.1 fold enrichment (6-mer frequency, TF over GST control). Moreover, the binding signal with SPI1 is 1.21 fold enrichment (6-mer frequency, TF over GST control); with SPIB it was 1.25 fold enrichment (6-mer frequency, TF over GST control); with ELK3, 1.29 fold enrichment (6-mer frequency, TF over GST control); with FEV, 1.17 fold enrichment (6-mer frequency, TF over GST control); with ETV5, 1.21 fold enrichment (6-mer frequency, TF over GST control); in the test with HSF1, 1.09 fold enrichment (6-mer frequency, TF over GST control). Also, the binding signal was 1.27 fold enrichment (6-mer frequency, TF over GST control) in the test with SPIC; 1.31 fold enrichment (6-mer frequency, TF over GST control) with ELF4; 1.28 fold enrichment (6-mer frequency, TF over GST control) in the test with ELK4; 1.15 fold enrichment (6-mer frequency, TF over GST control) in the test with ETV2; 1.36 fold enrichment (6-mer frequency, TF over GST control) with ELF3; 1.1 fold enrichment (6-mer frequency, TF over GST control) in the test with CRX. Further, in the test with ETV1, the binding signal was 1.25 fold enrichment (6-mer frequency, TF over GST control).
